What was measured:
Format in all cases: functional
[1] = target: Solute carrier family 2, facilitated glucose transporter member 1 (Homo sapiens) (UniProt P11166); assay: ST_JUDE_LEISH: Cytotoxicity at 2uM final concentration against transgenic Leishmania Mexicana promastigotes LmGLUT1 that are glucose transport deficient and complemented with the human glucose transporter GLUT1. Activity is measured by DNA content using SYBR green in vitro
[2] = target: Hexose transporter 1 (Plasmodium falciparum) (UniProt O97467); assay: ST_JUDE_LEISH: Cytotoxicity at 2uM final concentration against transgenic Leishmania Mexicana promastigotes LmPfHT that are glucose transport deficient and complemented with the Plasmodium falciparum hexose transporter. Activity is measured by DNA content using SYBR green in vitro
[3] = target: Glucose transporter (Leishmania mexicana) (UniProt O61059); assay: ST_JUDE_LEISH: Cytotoxicity at 2uM final concentration against transgenic Leishmania Mexicana promastigotes LmGT2 that are glucose transport deficient and complemented with the L. Mexicana glucose transporter 2. Activity is measured by DNA content using SYBR green in vitro

Solute carrier family 2, facilitated glucose transporter member 1 (Homo sapiens), sequence (P11166 whole entry): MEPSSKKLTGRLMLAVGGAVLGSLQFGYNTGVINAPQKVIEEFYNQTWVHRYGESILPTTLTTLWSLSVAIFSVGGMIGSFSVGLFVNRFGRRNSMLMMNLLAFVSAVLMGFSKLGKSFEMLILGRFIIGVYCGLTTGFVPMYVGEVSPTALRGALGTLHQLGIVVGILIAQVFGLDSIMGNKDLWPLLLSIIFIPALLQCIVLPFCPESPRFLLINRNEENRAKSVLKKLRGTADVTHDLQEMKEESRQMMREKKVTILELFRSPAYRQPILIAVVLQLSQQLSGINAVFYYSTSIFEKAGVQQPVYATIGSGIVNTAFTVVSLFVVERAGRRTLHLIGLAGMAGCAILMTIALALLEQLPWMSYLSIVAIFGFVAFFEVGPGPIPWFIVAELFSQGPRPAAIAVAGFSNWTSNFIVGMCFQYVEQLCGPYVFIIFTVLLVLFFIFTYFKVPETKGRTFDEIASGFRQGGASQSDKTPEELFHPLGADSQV

| Structure (SMILES) | inhibition [1] [%] | inhibition [2] [%] | inhibition [3] [%] |
| --- | --- | --- | --- |
| CCOc1c(OC)ccc2c1CCN(CCN1CCC(NC(=O)c3ccc(-c4cccc(C(F)(F)F)c4C(F)(F)F)cc3)CC1)C2 | 1.91 | 1.96 | 1.39 |
| CCN1CCN(c2ccc(Nc3ccnc4ccc(Br)cc34)cc2)CC1 | 1.43 | 0.09 | -0.25 |
| COc1ccc2ncc(F)c(CCN3CC[C@@H](CNCc4cc5c(cn4)OCS5)C3)c2n1 | 2.66 | 1.69 | -0.48 |
| Cc1cccc2nc(-c3ccc(-c4ccc(NC(=O)C(C)CN(C)C)cc4)cc3)[nH]c12 (configuration not stated) | 11.2 | 9.44 | 5.39 |
| O=C(Nc1ccc2c(c1)CCC2)c1cnc(N2CCN(c3ccncc3)CC2)c(Cl)c1 | 54.2 | 63.6 | 37 |
| CCC(Cc1cnc2nc(N)nc(N)c2n1)c1ccc(C(=O)O)cc1 (configuration not stated) | 1.41 | 1.88 | 2.49 |
| CCOc1cc(C)ccc1NC1CCN(CCCCNC(=O)c2ccc(NC(=O)c3ccc(Cl)cc3)cc2)CC1 | -0.53 | 1.56 | 1.89 |
| COc1ccc2nc3cc(Cl)ccc3c(NCc3ccccc3)c2c1 | 2.39 | 2.92 | -0.49 |
| c1ccc2[nH]c(-c3ccc(-c4ccc(CN5CCN(CCN6CCOCC6)CC5)cc4)cc3)nc2c1 | 11.2 | 12.4 | 4.36 |
| COc1ccc2nccc(N3CCC(NCCNCc4cc5c(cn4)OCCO5)C3)c2n1 (configuration not stated) | 2.14 | 2.64 | 3.54 |
| COc1ccccc1CCNc1nc(C)cc(N[C@@H](CC(C)C)C(=O)Nc2ccccc2)n1 | 4.84 | 6.02 | -0.58 |
| CC(CCc1ccccc1)NCC(O)c1ccc2c3c(cccc13)S(=O)(=O)N2C (configuration not stated) | 5.47 | 5.04 | 4.71 |
| CCCN(CCC)C(=S)N/N=C1/C(=O)Nc2ccccc21 | 0.67 | -0.6 | -4.34 |
| CC(C)CCN1CCCN(Cc2ccc(C(=O)NCc3ccc(Cl)cc3)cc2)CC1 | 2.09 | 0.59 | -0.7 |
| O=C(Nc1cccc(-c2ccc(-c3nc4cc(F)ccc4[nH]3)cc2)c1)c1ccncc1 | 4.46 | 2.3 | 2.96 |
| COc1ccc2nccc(N3CCN(CCNCc4ccc5c(n4)NC(=O)CO5)CC3)c2n1 | 11.2 | 9.11 | 10.1 |
| CC(C)C[C@@H](C(=O)Nc1ccc(Cc2ccc(NC(=O)[C@H](CC(C)C)N(C)C(=O)OC(C)(C)C)cc2)cc1)N(C)C(=O)OC(C)(C)C | 0.03 | -1.12 | -0.46 |

| Structure (SMILES) | inhibition [1] [%] | inhibition [2] [%] | inhibition [3] [%] |
| --- | --- | --- | --- |
| Clc1ccc2c(NCCCCCCCCNc3ccnc4cc(Cl)ccc34)ccnc2c1 | 2.99 | 1.53 | 1.88 |
| CCC(C)NCc1c(O)ccc2c(CNC(C)CC)c(O)ccc12 (configuration not stated) | 2.24 | 3.63 | 2.13 |
| COc1ccc(NC(=O)c2ccc(Br)c(C)c2)cc1N1CCN(Cc2ccccc2)CC1 | 1.57 | 0.13 | -0.04 |
| Fc1cccc(C=NN=c2cc[nH]c3ccccc23)c1 | 9.03 | 6.41 | 6.88 |
| CC(C)COc1ccc(Cl)cc1Cc1ccc(-c2nc3ccc(Cl)cc3[nH]2)o1 | -1.56 | 2.55 | 1.16 |
| Nc1cccc(CNCc2ccc(-c3cccc(-c4nc5cc(F)ccc5[nH]4)c3)cc2)c1 | -0.29 | -1.11 | -1.93 |
| COc1cc(OC)cc(-c2nn(-c3ccc([N+](=O)[O-])cc3Cl)c(=S)n2Cc2ccco2)c1 | -1.56 | -0.65 | 2.4 |
| COc1cc(Nc2ccnc3cc(-c4ccncc4)ccc23)cc(OC)c1OC | 11.4 | 20.7 | 9.21 |
| CCOc1ccc(OCC)c(N2CCN(CCCCNC(=O)c3ccc(NC(=O)c4ccc(Cl)cc4)cc3)CC2)c1 | 3.44 | 3.28 | 3.45 |
| CCC(C)(C)c1ccc(OCCCC(=O)Nc2ccc(Cl)c([N+](=O)[O-])c2)c(C(C)(C)CC)c1 | 0.37 | 0.79 | 1.34 |
| Cc1c(CNCCCNc2nc3ccncc3[nH]2)sc(Br)c1Br | 6.56 | -2.83 | 4.11 |
| Cc1cc(N2CCCCC2)nc2ccc(NC(=O)c3cncc(Br)c3)cc12 | 10.7 | 9.8 | 6.57 |
| CCC1CN(CCCn2c3ccccc3c3ccccc32)C(CC)CN1 (configuration not stated) | -0.46 | -0.59 | -0.18 |
| C(=NNc1nc2ccccc2[nH]1)c1ccccc1OCc1ccccc1 | 4.25 | 6.99 | 3.06 |
| Cc1cc(N2CCCC2)nc(Nc2ccc(NC(=O)c3cccc(F)c3)cc2)n1 | 33.5 | 14.7 | 16.2 |
| O=C(Nc1ccc(C(F)(F)F)cc1)Nc1ccccc1N1CCNCC1 | 2.1 | 1.1 | 6.58 |
| COc1ccc2[nH]ccc(=NN=Cc3ccc(F)cc3)c2c1 | 2.33 | -0.63 | -0.34 |
